Screening data (PubChem BioAssay)
TDP1 inh: inhibitors of human tyrosyl-DNA phosphodiesterase TDP1; recombinant TDP1, AlphaScreen DNA substrate cleavage; Potency, µM (highest dose often 130 µM), usual class: inhibitors; actives 0.28% (n = 350,000); Q9NUW8; AID 485290; also: nearly all actives have a fitted effect of over 40% in size
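Tdp1 1 nM final; 15 min RT w/ cpd; substrate 15 nM, 5 min; beads 10 ug/ml, 10 min; AlphaScreen read. Neg ctrl: no enzyme.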
ClpP mod: qHTS Assay for Activators of ClpP. Potency, µM (top dose mostly 57.5 µM). actives 1.9% (n = 340,000). purified B. subtilis ClpP, FRET peptide cleavage, 20 min; active = well fitted falling curve with a large enough effect; inconclusive = small, poorly fitted or top-dose-only effect; inactive = no such curve, though single readings can be large or run the other way; also: the source files actives as falling curves though it sought activators and does not explain the sign; nearly all actives have a fitted effect of over 65% in size
Target sequence (P80244 whole entry, looked up): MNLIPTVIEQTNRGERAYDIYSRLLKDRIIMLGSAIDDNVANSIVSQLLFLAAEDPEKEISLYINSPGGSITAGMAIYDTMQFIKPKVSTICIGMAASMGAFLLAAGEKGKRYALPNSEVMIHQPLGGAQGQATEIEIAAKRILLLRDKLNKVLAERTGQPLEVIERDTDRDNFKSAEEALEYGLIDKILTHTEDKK
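Purified B. subtilis ClpP, 10 microg/mL final in Tris/HCl pH8 with KCl, BSA, glycerol and Tween-20, cleaved an Abz/nitrotyrosine-quenched decapeptide. Fluorescence (ex 320, em 430) was read at 0 and 20 min at room temperature. Delta was normalized to 5.8 microM ADEP and DMSO/no-enzyme controls.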
DT40 TDP1 no CPT: qHTS for Inhibitors of human tyrosyl-DNA phosphodiesterase 1 (TDP1): qHTS in cells in absence of CPT; DT40 Tdp1-/- hTDP1 cells, no CPT, ATP luminescence, 48 h; Potency, µM (highest dose often 46.2 µM), hits mostly inhibitors; actives 15% (n = 420,000); AID 686978, 2013; also: nearly all actives have a fitted effect of over 55% in size
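DT40 Tdp1-/-;hTDP1 cells, no CPT (DMSO vehicle only), 400 cells/well; compounds pin-transferred; ≥48 hr, 37 °C; CellTiter-Glo 30 min RT dark, luminescence read.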
DT40 TDP1 CPT: growth inhibition of DT40 Tdp1-/-;hTDP1 cells with camptothecin (screen for TDP1 inhibitors). chicken DT40 Tdp1-/-;hTDP1 cells + 20 nM CPT, ATP luminescence, 48 h. AID 686979. actives 12% (n = 420,000). Potency, µM (series often up to 46.2 µM), usual class: inhibitors; also: nearly all actives have a fitted effect of over 55% in size
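Chicken DT40 Tdp1-/- cells complemented with human TDP1, 400 cells/well, exposed to compounds plus 20 nM camptothecin for at least 48 h at 37 C; viability read as ATP content by CellTiter-Glo luminescence.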
A number is an active result; – = inactive; ? = inconclusive; · = no result shown; [ ] = another dose, or the depositor's remark. A selection: hits, their analogues and other compounds. The true share with any hit is near 17%. Unless noted, calls follow the shape of the dose curve; as a rule, active = well fitted curve in the direction sought with a large enough effect; inconclusive = small, poorly fitted or top-dose-only effect, or another doubt; inactive = no such curve, though single readings can be large; an effect the other way counts as inactive or inconclusive.

SMILES	TDP1 inh	ClpP mod	DT40 TDP1 no CPT	DT40 TDP1 CPT
CC(C)c1ccc(NC2CCCN(C(=O)c3n[nH]c4c3CCC4)C2)cc1 (centres undefined)	–	–	?	18µM
COc1ccc(-c2noc(Cn3c(=O)c4ccccc4n(CC(=O)Nc4cccc(OC)c4)c3=O)n2)cc1	–	–	21µM	?
COc1ccc(Br)c(C(=O)Nc2cc3c(cc2N2CCOCC2)n(C)c(=O)n3C)c1	–	–	?	23µM
CCOc1ccc(C2=C(C(=O)CC)Sc3nncn3N2C(=O)CC)cc1	–	–	?	16µM
O=C(Nc1ccc(N=Nc2ccccc2)c(NC(=O)C2CCCO2)c1)C1CCCO1 (centres undefined)	–	–	21µM	8.2µM
CCOc1cc2nc3c4ccccc4n(C)c3nc2cc1OCC	–	–	?	?
CCOC(=O)CSc1nc2cc3c(cc2cc1C)OCO3	?	–	–	–
O=c1c(N2CCN(c3cccc(C(F)(F)F)c3)CC2)csc2ccccc12	–	–	25.9µM	20.6µM
Cc1[nH]c(=O)[nH]c(=O)c1S(=O)(=O)Nc1cccc([N+](=O)[O-])c1C	·	–	–	–
O=C(c1cccc(Cl)c1)N1CCC(=O)N([C@H](COCc2cccc(Cl)c2)Cc2ccccc2)CC1	–	–	23µM	?
Cc1cc(C)nc(NC(=O)c2c(-c3ccccc3Cl)noc2C)c1	–	–	20.6µM	?
Cc1ccc(NC(=O)C2CCCN(S(=O)(=O)c3c(C)noc3C)C2)c(Br)c1 (centres undefined)	–	–	?	21µM
CCOc1ccc(NC(=O)Cn2nnc(-c3ccccc3NC(=O)CC)n2)cc1	–	–	16.4µM	?
CCc1ccccc1NC(=O)Cn1nc(N2CCN(c3ccccc3OC)CC2)ccc1=O	–	–	13µM	?
CCN1CC=C2C(C1)C(c1ccc(Cl)s1)C(C#N)=C(N)C2(C#N)C#N (centres undefined)	–	–	?	16µM
CC(C)c1ccc2[nH]c(O)c(N=NC(=O)c3cccc(S(=O)(=O)Nc4ccccc4Cl)c3)c2c1	–	·	–	–
COC(=O)Cn1c(=O)c2c(nc3n2CCCN3Cc2ccccc2)n(C)c1=O	·	·	–	–
O=S(=O)(c1cccs1)N1CN(Cc2ccc(F)cc2)c2nc3ccccc3nc21	–	–	?	?
COc1ccccc1-n1cnnc1SCc1csc(-c2ccccc2)n1	–	–	?	?
O=C(COC(=O)COc1ccc(Br)cc1)NC1CCS(=O)(=O)C1 (centres undefined)	·	–	–	–
CCC(=O)OC1(C)C(=O)C=C2C=C(CCCNC(=O)OC(C)(C)C)OC=C2C1=O (centres undefined)	–	·	·	·
CCCCCN(C(=O)NC(=O)Nc1ccc(C)cc1)S(=O)(=O)c1ccccc1	–	–	?	?
Cc1cc(O)c(N=Cc2cc3c(cc2[N+](=O)[O-])OCO3)cc1C	·	–	20.6µM	?
O=C(NC1CCCCC1)C(=S)NC1CCCCC1	–	·	·	·
O=C1C(NS(=O)(=O)c2ccccc2)=C(N2CCN(c3ccc(F)cc3)CC2)C(=O)c2ccccc21	·	–	?	?
SMILES	TDP1 inh	ClpP mod	DT40 TDP1 no CPT	DT40 TDP1 CPT
O=C(Cn1c(=O)oc2cc(S(=O)(=O)N3CCCCC3)ccc21)NCc1ccc(F)cc1	–	–	5.8µM	5.2µM
Cc1cccc(C)c1NC(=O)CCS(=O)(=O)c1ccc2c(c1)CC(C)N2C(=O)C1CC1 (centres undefined)	–	–	?	?
O=C(CSc1nc2nccnc2c(=O)n1CCc1c[nH]c2ccccc12)Nc1ccccc1	–	–	14.6µM	20.6µM
Cc1ccc(N(C(=O)CNC(=O)c2ccco2)C(C(=O)NC2CCCC2)c2cccnc2)c(C)c1 (centres undefined)	·	·	–	–
CC(=O)Nc1ccc(NC(=O)C(NS(=O)(=O)c2ccc(Br)s2)c2ccccc2)cc1 (centres undefined)	–[12.3 µM]	–	?	?
COCCn1c(=O)[nH]c2cc(C(=O)NCCCN3CCN(c4ccc(F)cc4)CC3)ccc2c1=O	–	28µM	?	–
COc1ccc(NC(=O)CN2CCCN(Cc3ccc(Cl)cc3)S2(=O)=O)cc1Cl	–	–	10µM	12µM
CC(C)=CCCC(C)NC(=O)NC1CCCCC1 (centres undefined)	–	–	16µM	?
CCN(Cc1ccccc1)Cc1c(O)ccc2oc(C)c(C(=O)Nc3ccccc3C)c12	–	–	13µM	13µM
CCOC(=O)c1c(NC(=O)C(C)S(=O)(=O)c2cn(CC)c3ccccc23)sc2c1CCCC2 (centres undefined)	–	–	6.5µM	?
CCOC(=O)[C@@H]1[C@H]2COc3cc(OC)ccc3[C@@H]2N2C(=O)N(c3ccccc3)C(=O)[C@@]12C	–	–	–	?
O=C(O)C1CCCN(S(=O)(=O)c2ccc(Br)s2)C1 (centres undefined)	–	–	–	–
COc1ccc(NC(=O)CCCOc2cc(=O)n(C)c3ccccc23)c(OC)c1	–	–	?	?
CCO[C@H]1OC(C(N)=O)=C[C@@H](c2csc3ccccc23)[C@@H]1CCCO	–	–	–	–
CCN1CCN(CC(=O)Nc2ccc(C)cc2C)C(=O)C1=O	–	–	–	–
COc1ccc(CCN2CCCn3c2nc2c3c(=O)[nH]c(=O)n2C)cc1OC	·	–	7.31µM	25.9µM
O=C(c1cccnc1)C1CCCN(Cc2ccc3c(c2)CN(C(=O)c2ccc4[nH]ccc4c2)CCO3)C1 (centres undefined)	·	·	?	–[9.04 µM]
CCCCC(=O)N(C)c1c(CC)nc2c(OCC(=O)N(C)C)cccn12	·	–	–	–
CC(C)(C)n1nnnc1C(c1cc2cc3c(cc2[nH]c1=O)OCCO3)N1CCSCC1 (centres undefined)	–	25.1µM	–	–
CC(=O)N1N=C2c3ccccc3CCC2C1c1ccc(F)cc1 (centres undefined)	–	·	?	–
CCc1ccccc1NC(=O)Cn1nnc(-c2nc(-c3ccncc3)no2)c1N	–	–	–	–
CCN(CC)C(=O)Cn1c(=O)n(-c2ccc(C)c(C)c2)c(=O)c2c(C)c(C(=O)N(CC)CC)sc21	–	–	–	–
Cn1c(NC(=S)Nc2ccccc2)nc2ccccc21	–	–	1.64µM	1.64µM
Cc1ccccc1OCc1nnc(SCc2cc(=O)c3cc(F)ccc3[nH]2)n1C	–	–	11.6µM	13µM
Cc1ccccc1C(=O)Nc1ccccc1-c1nnn(CC(=O)Nc2ccc3c(c2)OCCO3)n1	–	–	14.6µM	23.1µM
SMILES	TDP1 inh	ClpP mod	DT40 TDP1 no CPT	DT40 TDP1 CPT
Cc1cc2c(cc1C)/C(=N/NC(=O)c1ccccn1)CCC2	–	·	23µM	?
O=C(CNc1ccc(Br)cc1)Nc1cccc(S(=O)(=O)N2CCCC2)c1	–	–	?	?
CCS(=O)(=O)N1CCC(c2nc(-c3ccc(C)cc3)no2)CC1	–	–	15µM	29µM
Cc1ccc2occ(CC(=O)Nc3c(C)cccc3C)c2c1	–	–	–	–
COC(=O)[C@@H](NC(=O)N1CCc2nc(-c3ccc(OC)cc3C)c3c(c2C1)CO[C@@H](c1ccccc1)C3)C(C)C	–[12.3 µM]	·	·	·
CN(C)S(=O)(=O)c1ccc(S(=O)(=O)N2CCCC(C(=O)NC3CCCC3)C2)cc1 (centres undefined)	–	·	2.91µM	?
CCN(c1ccc2c(c1)OCO2)S(=O)(=O)c1cc2c(cc1Br)CCN2C(=O)C1CC1	·	–	21µM	16µM
COc1cc(=O)n2c(c1C(=O)NCc1ccsc1)CCN(Cc1nc3ccccc3[nH]1)CC2	·	·	–	–
